PubChem BioAssay (NCATS)
Records with an inconclusive call do not appear. The source made the active and inactive calls. Unless noted, calls come from the whole dose curve; as a rule, active = well fitted curve in the direction sought with a large enough effect; inconclusive = small, poorly fitted or top-dose-only effect, or another doubt; inactive = no such curve, though single readings can be large; an effect the other way counts as inactive or inconclusive.

How the values were obtained:
[1] = Validation screen for small molecules that induce genotoxicity in human embryonic kidney (HEK293T) cells expressing luciferase-tagged ELG1 (AID 493106); note: potency is the fitted concentration of half-maximal effect
Outline: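 Luminescence from an ELG1-luciferase fusion serves as the read-out, rising when genetic stress elevates ELG1 protein. HEK293T reporter cells (2,000 per well) received 23 nL compound, incubated 16 hr at 37 °C, then ONE-Glo for 30 min at room temperature.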

[2] = molecular target: ATPase family AAA domain-containing protein 5 (Homo sapiens) (UniProt Q96QE3); experiment: Validation screen for small molecules that inhibit ELG1-dependent DNA repair in human embryonic kidney (HEK293T) cells expressing luciferase-tagged ELG1 (AID 493107);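 note: cells co-treated with the DNA-damaging agent 5-fluorouridine alongside compound; series mostly up to about 46 µM; % is set by controls: 0 for no effect and ±100 for the full control effect; inhibitors lower the ELG1-luciferase luminescence signal; nearly all actives have a fitted effect of over 70% in size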
Outline: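 Luminescence from ONE-Glo, developed 30 min at room temperature, served as read-out of ELG1-luciferase levels. Beforehand, reporter HEK293T cells received 5-fluorouridine plus test compound for 16 hr at 37 °C.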

[3] = molecular target: Thyrotropin-releasing hormone receptor (Homo sapiens) (UniProt P34981); experiment: qHTS for Small Molecule Agonists and Allosteric Enhancers of Human TRH Receptor: Validation Screen for Agonists (AID 493127;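 active = calcium activation more than 3 SD above the typical response in the agonist read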;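 note: intracellular calcium rise by fluo-8 fluorescence before TRH EC20 addition; 0% is about no effect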); conditions: TRH receptor agonist cell assay; at 2 µM; stronger effect = higher value
Outline: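 Cells 2000/well, 10% FCS, 18 h 33.5C/5% CO2 → fluo-8 Ca dye, RT 30 min–1.5 h → FDSS baseline 10 × 1 s → compound added → 230 cycles (1 s/cycle) agonist mode. TRH controls.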

[4] = Nrf2 qHTS screen for inhibitors: Validation (AID 493153; active = well fitted inhibition curve with a large enough effect in the main read-out, with a control signal flat, not every such curve was filed as active); conditions: viability change: measured here: cytotoxicity max response
Outline: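 Luminescence from an ARE-firefly luciferase reporter in A549 cells gives Nrf2 inhibition; an earlier CellTiter-Fluor fluorescent read flags cytotoxicity. Cells in 5% FBS OPTI-MEM received compound dilution series for 18-24 h at 37°C.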

[5] = qHTS for Inhibitors of Cell Surface uPA Generation: Validation Assay (AID 493164); note: 0% is about no effect
Outline: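 RAW 264.7 cells (4000/well) were plated overnight, then exposed for 18 h at 37 C, 5% CO2 to compounds in a 7-point 1:5 titration (2.45 nM–38.3 uM final). Intracellular ATP was read by ATP-Lite luminescence.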

[6] = molecular target: Galactokinase (Homo sapiens) (UniProt P51570); experiment: qHTS Validation Assay for Inhibitors of Human Galactokinase (GALK) (AID 493189); note: 0% is about no effect
Outline: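 Enzyme activity is inferred from ATP consumption: human GALK phosphorylates galactose (100 uM) using 35 uM ATP for 1 h at room temperature, and luciferase-based Kinase-Glo Plus reports unconsumed ATP.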

[7] = molecular target: Peptidyl-prolyl cis-trans isomerase NIMA-interacting 1 (Homo sapiens) (UniProt Q13526); experiment: qHTS Validation Assay to Find Inhibitors of Pin1 (AID 504536; active = well fitted inhibition curve with a large enough effect in the polarisation, with a control signal flat, not every such curve was filed as active; the % refers to the polarisation;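 note: 0% = full Pin1 enzyme wells and -100% = no-enzyme wells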)
Outline: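 Fluorescence polarization competition: compounds (titration) displace HiFluor-488-labeled Pin1-1b peptide from Pin1 (0.3 uM final) in pH 7.5 HEPES buffer with DTT, 10 min at room temperature; %Activity normalized to no-enzyme wells, curves fitted.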

[8] = molecular target: Phosphoglycerate kinase, glycosomal (Trypanosoma brucei brucei) (UniProt P07378); experiment: qHTS Validation Assay to Find Inhibitors of Phosphoglycerate Kinase (AID 504547);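 note: control wells lack PGK and mark full inhibition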
Outline: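 Inhibition of the enzyme is judged by a Kinase-Glo Plus luminescent signal following a one-hour incubation at room temperature. Because 1,3-BPG is unstable, it is made in situ by GAPDH at 100nM final; no-PGK wells define the baseline.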

[9] = molecular target: phosphoglycerate mutase (Leishmania major) (UniProt Q4Q090); experiment: qHTS Validation Assay to Find Inhibitors of Phosphoglycerate Mutase (AID 504548); note: series mostly up to about 58 µM; % is set by controls: 0 for no effect and ±100 for the full control effect
Outline: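 Lm PGAM 1.25nM final; 100 mM TEA pH 7.6, 5 mM MgCl2, 0.01% Tween-20; 45 min RT; Kinase-GloPlus, 10 min; end-point luminescence. Enzyme-free wells as negative controls.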

[10] = molecular target: Ubiquitin carboxyl-terminal hydrolase 1 (Homo sapiens) (UniProt O94782); experiment: Inhibitors of USP1/UAF1: Pilot qHTS (AID 504865);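 note: rhodamine fluorescence freed from ubiquitin-rhodamine substrate followed over time; top concentration of the series differs between compounds; % is set by controls: 0 for no effect and ±100 for the full control effect; nearly all actives have a fitted effect of over 35% in size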
Outline: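 Enzyme-free wells gave the negative control, while test wells held 1nM USP1/UAF1 preincubated with compound for 15 min at room temperature. Ub-Rho at 150nM final started the reaction, and fluorescence at 480/540 nm was recorded kinetically.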

[11] = molecular target: Voltage-gated inwardly rectifying potassium channel KCNH2 (Homo sapiens) (UniProt Q12809); experiment: qHTS Assay for Small Molecule Inhibitors of the Human hERG Channel Activity (AID 588834);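 note: top concentration of the series differs between compounds; % is set by controls: 0 for no effect and ±100 for the full control effect; lower thallium flux fluorescence means stronger hERG block; nearly all actives have a fitted effect of over 50% in size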
Outline: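 Blockade is seen as reduced FluxOR thallium-flux fluorescence in U2OS cells expressing hERG from a BacMam construct, in Opti-MEM with 2% FCS. Concentration-response data fitted to the Hill equation for AC50.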

[12] = molecular target: Glutaminase kidney isoform, mitochondrial (Homo sapiens) (UniProt O94925); experiment: qHTS for Inhibitors of Glutaminase (GLS): LOPAC Validation (AID 624146); note: potency is the fitted concentration of half-maximal effect; nearly all actives have a fitted effect of over 60% in size
Outline: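 Read-out is an Amplex red fluorescence increase coupled through glutamate oxidase and HRP, measured before and after 30 min room-temperature incubation. hKGA is in 45 mM KH2PO4 (pH 8.2) with 0.02% Tween-20; glutamine added as 1mM solution.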

[13] = qHTS of Trypanosoma Brucei Inhibitors: LOPAC Validation (AID 624147); note: 0% is about no effect
Outline: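 Screened from lowest to highest concentration, compounds were pinned into TbPYK/substrate mixtures, and ADP (130 uM final) was added. Plates sat at room temperature for 45 min prior to Kinase-Glo Plus detection by luminescence.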

[14] = molecular target: Glucagon-like peptide 1 receptor (Homo sapiens) (UniProt P43220); experiment: qHTS of GLP-1 Receptor Agonists: LOPAC Validation (AID 624148);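 note: luminescence from a luciferase reporter switched on by cAMP; 0% is about no effect; higher luminescence signal means agonism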
Outline: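 Agonism scored as increased luciferase luminescence driven by cAMP in HEK293 clones carrying GLP-1R. Cells settled 12 hours, received compound for 4-6 hr at 37 deg C, 5% CO2, and were read after 12 min detection reagent at RT.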

[15] = qHTS of Nrf2 Activators: LOPAC Validation (AID 624149); note: 0% is about no effect
Outline: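 Luminescence read-out of ARE-luciferase activation: AREc32_Fluc cells treated with compounds for 24 hr at 37 deg C, then lysed with Steady-Glo for 30 min at room temperature before reading.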

[16] = HTS Assay for Allosteric Antagonists of the Human D2 Dopamine Receptor: Hit Validation in HTRF (AID 624455);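 note: stable D1 dopamine receptor cell line scored for blocking the D1 response; % is set by controls: 0 for no effect and ±100 for the full control effect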
Outline: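 First, antagonism was screened by calcium flux in a force-coupled, inducible Hek293 Trex D2 line challenged with EC80 dopamine. Hits then went into an HTRF assay in cells stably expressing D1, testing inhibition of the D1 response.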

[17] = molecular target: Arylsulfatase A (Homo sapiens) (UniProt P15289); experiment: qHTS screen for enhancers of Arylsulfatase A (ASA1): LOPAC Validation Assay (AID 720538); note: 0% is about no effect
Outline: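 Cell-based enhancement test: residual ASA activity in SV40-transformed I179S patient fibroblasts is measured by pNCS turnover (0.5mM final, 14h, room temperature) following 48h compound incubation; higher fluorescence indicates activation.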

[18] = qHTS for Activators of Parkin Expression: LOPAC Validation Assay (NLuc Reporter) (AID 720572;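 note: 0% = DMSO and 100% = positive control compound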)
Outline: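 Parkin promoter-driven FLuc/NLuc neuronal reporter cells; 24 h plating, 7-pt dose response, 24 h at 37 C/5% CO2; FLuc then NanoLuc reagent, 10 min each, luminescence; DMSO/positive control normalized.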

[19] = molecular target: Hexokinase-4 (Homo sapiens) + Glucokinase regulatory protein (Homo sapiens) (UniProt P35557+Q14397); experiment: qHTS assay for inhibitors of recombinant human GCK-GKRP interaction: Diaphorase-coupled assay (AID 743205)
Outline: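 Signal derives from resorufin generated by diaphorase, linked to GCK turnover of glucose (5 mM) and ATP (0.4 mM). Enzyme complex was added after a 20-minute compound preincubation and monitored for 30 minutes.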

Sequence of phosphoglycerate mutase (Leishmania major) (Q4Q090 1-553): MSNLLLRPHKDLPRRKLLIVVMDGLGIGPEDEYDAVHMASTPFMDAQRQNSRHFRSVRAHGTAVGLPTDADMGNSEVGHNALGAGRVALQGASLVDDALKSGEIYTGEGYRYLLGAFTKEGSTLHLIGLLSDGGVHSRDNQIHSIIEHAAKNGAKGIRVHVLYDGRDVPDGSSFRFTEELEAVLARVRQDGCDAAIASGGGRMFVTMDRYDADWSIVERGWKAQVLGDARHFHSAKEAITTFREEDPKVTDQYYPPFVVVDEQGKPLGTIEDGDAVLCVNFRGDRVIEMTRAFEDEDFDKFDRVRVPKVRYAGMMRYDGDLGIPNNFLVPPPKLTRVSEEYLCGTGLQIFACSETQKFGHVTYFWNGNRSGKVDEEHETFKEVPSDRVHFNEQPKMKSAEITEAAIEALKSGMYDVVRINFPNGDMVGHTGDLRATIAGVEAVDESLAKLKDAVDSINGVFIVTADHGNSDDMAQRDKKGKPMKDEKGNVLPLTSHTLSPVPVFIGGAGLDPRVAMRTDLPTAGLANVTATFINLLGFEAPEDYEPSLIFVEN
Sequence of Glutaminase kidney isoform, mitochondrial (Homo sapiens) (O94925 whole entry, looked up, canonical isoform): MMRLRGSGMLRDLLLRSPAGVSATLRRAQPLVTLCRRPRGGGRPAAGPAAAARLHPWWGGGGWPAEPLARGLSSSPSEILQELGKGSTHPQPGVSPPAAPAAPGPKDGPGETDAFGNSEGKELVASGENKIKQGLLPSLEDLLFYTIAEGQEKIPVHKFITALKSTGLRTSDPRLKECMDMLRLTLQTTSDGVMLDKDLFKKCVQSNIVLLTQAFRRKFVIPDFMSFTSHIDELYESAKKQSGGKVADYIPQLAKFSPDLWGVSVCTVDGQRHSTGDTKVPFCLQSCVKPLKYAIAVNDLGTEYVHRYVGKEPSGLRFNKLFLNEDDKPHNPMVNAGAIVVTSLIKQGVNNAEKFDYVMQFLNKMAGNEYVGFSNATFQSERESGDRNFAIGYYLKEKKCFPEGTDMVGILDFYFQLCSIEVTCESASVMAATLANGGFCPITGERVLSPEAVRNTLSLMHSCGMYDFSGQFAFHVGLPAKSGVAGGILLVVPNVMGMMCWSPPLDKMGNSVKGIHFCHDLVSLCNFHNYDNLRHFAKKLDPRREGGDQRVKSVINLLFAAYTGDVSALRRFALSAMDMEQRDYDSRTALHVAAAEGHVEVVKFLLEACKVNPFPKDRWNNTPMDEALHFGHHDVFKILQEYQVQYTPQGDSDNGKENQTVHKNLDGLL
Sequence of Galactokinase (Homo sapiens) (P51570 whole entry, looked up): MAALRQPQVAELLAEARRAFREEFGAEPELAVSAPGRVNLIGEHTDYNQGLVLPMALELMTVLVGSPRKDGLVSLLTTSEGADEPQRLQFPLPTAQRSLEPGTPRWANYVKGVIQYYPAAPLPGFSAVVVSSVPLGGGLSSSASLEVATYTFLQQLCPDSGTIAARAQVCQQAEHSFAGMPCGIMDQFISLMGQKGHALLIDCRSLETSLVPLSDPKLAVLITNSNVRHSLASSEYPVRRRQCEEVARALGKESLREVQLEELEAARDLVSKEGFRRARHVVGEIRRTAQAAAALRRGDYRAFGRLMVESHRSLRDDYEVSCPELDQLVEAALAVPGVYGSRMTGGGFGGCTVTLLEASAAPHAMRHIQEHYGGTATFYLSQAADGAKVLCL
Sequence of Glucagon-like peptide 1 receptor (Homo sapiens) (P43220 whole entry, looked up): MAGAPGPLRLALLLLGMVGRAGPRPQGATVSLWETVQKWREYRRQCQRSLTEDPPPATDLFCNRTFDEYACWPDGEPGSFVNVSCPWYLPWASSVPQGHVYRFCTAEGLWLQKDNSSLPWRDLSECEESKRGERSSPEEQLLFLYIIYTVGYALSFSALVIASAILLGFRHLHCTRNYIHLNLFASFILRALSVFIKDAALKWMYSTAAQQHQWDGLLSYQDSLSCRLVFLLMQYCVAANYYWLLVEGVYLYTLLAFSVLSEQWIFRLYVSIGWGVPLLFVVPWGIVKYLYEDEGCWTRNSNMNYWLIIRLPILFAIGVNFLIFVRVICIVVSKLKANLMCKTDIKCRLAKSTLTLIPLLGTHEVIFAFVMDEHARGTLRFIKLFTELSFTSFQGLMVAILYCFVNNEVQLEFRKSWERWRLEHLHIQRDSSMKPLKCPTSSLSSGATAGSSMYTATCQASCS
Sequence of Hexokinase-4 (Homo sapiens) + Glucokinase regulatory protein (Homo sapiens) (P35557 whole entry, looked up): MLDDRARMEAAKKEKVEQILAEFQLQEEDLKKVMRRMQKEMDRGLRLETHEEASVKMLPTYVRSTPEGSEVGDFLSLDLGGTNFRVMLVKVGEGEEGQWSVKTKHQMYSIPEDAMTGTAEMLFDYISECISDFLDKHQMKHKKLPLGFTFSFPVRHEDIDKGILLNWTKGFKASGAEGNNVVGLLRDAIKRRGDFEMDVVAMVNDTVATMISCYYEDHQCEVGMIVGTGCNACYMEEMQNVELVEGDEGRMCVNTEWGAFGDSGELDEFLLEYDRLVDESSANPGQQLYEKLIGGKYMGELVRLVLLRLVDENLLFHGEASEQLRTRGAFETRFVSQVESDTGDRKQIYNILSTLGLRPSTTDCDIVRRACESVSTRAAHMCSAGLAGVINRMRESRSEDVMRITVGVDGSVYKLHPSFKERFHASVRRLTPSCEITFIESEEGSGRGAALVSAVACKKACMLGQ
Sequence of Hexokinase-4 (Homo sapiens) + Glucokinase regulatory protein (Homo sapiens) (Q14397 whole entry, looked up): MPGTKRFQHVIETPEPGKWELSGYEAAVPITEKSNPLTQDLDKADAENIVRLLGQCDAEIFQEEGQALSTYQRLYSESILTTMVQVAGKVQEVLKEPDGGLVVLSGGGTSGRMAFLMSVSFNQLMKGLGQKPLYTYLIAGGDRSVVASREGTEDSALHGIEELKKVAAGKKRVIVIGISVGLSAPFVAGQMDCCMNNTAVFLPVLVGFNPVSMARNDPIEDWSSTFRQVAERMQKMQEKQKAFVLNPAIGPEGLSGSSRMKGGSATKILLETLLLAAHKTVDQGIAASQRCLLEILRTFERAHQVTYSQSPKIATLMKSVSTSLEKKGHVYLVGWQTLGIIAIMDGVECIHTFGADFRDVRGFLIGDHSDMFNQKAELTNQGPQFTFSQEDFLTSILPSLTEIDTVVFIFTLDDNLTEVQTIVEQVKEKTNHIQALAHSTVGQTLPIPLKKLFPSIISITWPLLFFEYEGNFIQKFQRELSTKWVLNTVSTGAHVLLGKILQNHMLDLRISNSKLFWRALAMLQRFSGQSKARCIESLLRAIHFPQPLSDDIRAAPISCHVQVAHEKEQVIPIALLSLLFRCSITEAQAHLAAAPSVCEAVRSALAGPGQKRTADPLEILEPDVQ
Sequence of Peptidyl-prolyl cis-trans isomerase NIMA-interacting 1 (Homo sapiens) (Q13526 whole entry, looked up): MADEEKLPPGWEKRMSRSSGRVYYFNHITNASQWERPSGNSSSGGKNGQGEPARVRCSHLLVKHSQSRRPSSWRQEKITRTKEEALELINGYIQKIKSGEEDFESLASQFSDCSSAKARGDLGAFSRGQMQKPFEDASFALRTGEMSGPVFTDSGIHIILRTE
Sequence of Thyrotropin-releasing hormone receptor (Homo sapiens) (P34981 whole entry, looked up): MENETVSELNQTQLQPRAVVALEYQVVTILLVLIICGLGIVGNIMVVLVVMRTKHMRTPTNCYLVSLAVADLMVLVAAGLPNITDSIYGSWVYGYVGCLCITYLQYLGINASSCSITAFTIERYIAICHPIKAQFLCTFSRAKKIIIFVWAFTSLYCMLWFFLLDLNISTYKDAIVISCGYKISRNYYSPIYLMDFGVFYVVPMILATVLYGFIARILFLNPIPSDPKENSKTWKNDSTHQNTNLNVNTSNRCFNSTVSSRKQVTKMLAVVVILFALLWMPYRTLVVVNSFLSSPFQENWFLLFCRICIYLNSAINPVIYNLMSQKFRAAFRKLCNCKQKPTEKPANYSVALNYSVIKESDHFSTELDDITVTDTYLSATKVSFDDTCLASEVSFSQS
Sequence of Voltage-gated inwardly rectifying potassium channel KCNH2 (Homo sapiens) (Q12809 whole entry, looked up): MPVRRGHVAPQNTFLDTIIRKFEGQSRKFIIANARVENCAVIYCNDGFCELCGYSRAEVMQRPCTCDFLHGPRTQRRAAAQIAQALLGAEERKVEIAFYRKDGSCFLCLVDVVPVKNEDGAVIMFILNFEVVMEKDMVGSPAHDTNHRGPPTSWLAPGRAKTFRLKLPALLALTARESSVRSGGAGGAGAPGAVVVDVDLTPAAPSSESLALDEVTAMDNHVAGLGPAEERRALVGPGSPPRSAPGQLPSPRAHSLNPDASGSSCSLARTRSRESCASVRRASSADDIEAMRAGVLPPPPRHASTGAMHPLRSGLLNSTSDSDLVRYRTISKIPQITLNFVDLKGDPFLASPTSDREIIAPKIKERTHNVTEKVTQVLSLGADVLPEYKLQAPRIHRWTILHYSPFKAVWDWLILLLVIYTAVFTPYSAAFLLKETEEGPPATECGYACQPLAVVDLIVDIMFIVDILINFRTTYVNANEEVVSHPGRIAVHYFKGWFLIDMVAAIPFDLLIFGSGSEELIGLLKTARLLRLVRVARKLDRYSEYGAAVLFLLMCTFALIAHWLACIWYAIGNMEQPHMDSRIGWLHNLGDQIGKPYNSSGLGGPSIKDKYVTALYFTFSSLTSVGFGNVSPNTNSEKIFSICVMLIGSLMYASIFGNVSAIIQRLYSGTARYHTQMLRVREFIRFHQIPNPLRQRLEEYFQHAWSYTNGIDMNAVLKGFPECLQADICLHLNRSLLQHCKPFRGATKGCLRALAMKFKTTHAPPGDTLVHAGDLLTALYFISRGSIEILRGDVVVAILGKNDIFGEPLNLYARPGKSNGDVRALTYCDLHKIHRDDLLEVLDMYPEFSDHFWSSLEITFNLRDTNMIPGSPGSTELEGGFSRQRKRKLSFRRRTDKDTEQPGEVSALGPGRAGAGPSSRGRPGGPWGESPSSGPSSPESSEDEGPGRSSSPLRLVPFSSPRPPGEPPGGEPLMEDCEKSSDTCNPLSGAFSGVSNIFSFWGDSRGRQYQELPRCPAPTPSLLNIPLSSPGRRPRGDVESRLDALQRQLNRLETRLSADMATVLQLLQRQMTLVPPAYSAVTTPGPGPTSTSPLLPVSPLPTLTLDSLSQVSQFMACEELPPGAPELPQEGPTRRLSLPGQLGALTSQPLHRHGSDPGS

S=C(Nc1ccccc1)Nc1nccs1
active: Potency [1] 20.6 µM | Potency [12] 11.2 µM
-0.228%: viability change [4]
inactive: Potency [2] | activation [3] 1.31% | outcome [4] | outcome [5] | outcome [6] | Potency [7] | Potency [8] | outcome [9] | Potency [10] | Potency [11] | outcome [13] | outcome [14] | outcome [15] | outcome [16] | Potency [17] | outcome [18] | outcome [19]
